Experimental findings from PubChem BioAssay (NCATS) are described below.

Where “and” joins values, the source holds several entries; their conditions need not be identical. Equal values may be shown once. Results filed as inconclusive are left out. Entries that show only a call come without a potency. More than one record can exist for a structure, and the calls need not agree. Calls of active or inactive are those of the source. Calls come from the whole dose curve; as a rule, active = well fitted curve in the direction sought with a large enough effect; inconclusive = small, poorly fitted or top-dose-only effect, or another doubt; inactive = no such curve, though single readings can be large; an effect the other way counts as inactive or inconclusive.

Experiment [1] concerns the target Cytochrome P450 3A4 (Homo sapiens) (UniProt P08684). Nature of the experiment: qHTS Assay for Activators of Cytochrome P450 3A4 (AID 885). Note: nearly all actives have a fitted effect of over 65% in size. The note with it: recombinant CYP3A4, Luciferin-PPXE luminescence, 60 min; series mostly up to 57.1 µM. A digest of the protocol: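 Activators are scored by enhanced luminescence from CYP3A4 conversion of luciferin-PPXE (25uM, equal to KM) to luciferin, after 60 min at RT with an NADPH-regenerating system.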
(qHTS replaces the single test concentration by a dilution series.)

Experiment [2] shares this target. Nature of the experiment: qHTS Assay for Inhibitors and Substrates of Cytochrome P450 3A4 (AID 884). Note: nearly all actives have a fitted effect of over 50% in size. The note with it: recombinant CYP3A4, Luciferin-PPXE luminescence; series mostly up to 57.1 µM. A digest of the protocol: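 Luminescent readout of luciferin produced by CYP3A4 (20 nM) dealkylation of Luciferin-PPXE, 25 uM (its KM). NADPH-driven reaction ran 60 min at RT after 10 min compound preincubation; data scaled to 57 uM ketoconazole as 100% inhibition.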

A short description of experiment [3]: Confirmation and Secondary Assay for Modulators of Hemoglobin Beta Chain Splicing at IVS2 654 locus (AID 910).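 Note: HeLa cells stably carrying EGFP split by mutant beta-globin IVS2-654 intron; per-well total GFP intensity by laser scanning cytometry after 2-day treatment.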 The note with it: HeLa EGFP-654 splicing reporter, GFP fluorescence, 48 h; series mostly up to 46.1 µM. A digest of the protocol: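 Readout: per-well total peak green fluorescence (488 nm ex, 500–520 nm em) from objects 5–250 µm, reflecting correct splicing of an EGFP-654 reporter. Compounds were applied for 2 days at 37 °C to overnight-plated HeLa EGFP-654 cells; controls were DMSO and 500 nM IVS2-654 PNA.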

In experiment [4] the target is Cytochrome P450 2C9 (Homo sapiens) (UniProt P11712). As to the kind of experiment: qHTS Assay for Inhibitors and Substrates of Cytochrome P450 2C9 (AID 883). Note: nearly all actives have a fitted effect of over 60% in size. The following applies: recombinant CYP2C9, luciferin-H luminescence, 60 min; series mostly up to 57.1 µM. A digest of the protocol: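 Inhibition of CYP2C9 is scored as loss of luminescence, with 57uM sulphaphenazole defining 100% inhibition. Substrate Luciferin-H is used at 100uM, equal to its KM; enzyme at 10nM in 25mM KPO4, 60 min at 37C with NADPH regeneration.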

Experiment [5] has as its target Cytochrome P450 2D6 (Homo sapiens) (UniProt P10635). As to the kind of experiment: qHTS Assay for Inhibitors and Substrates of Cytochrome P450 2D6 (AID 891). Note: nearly all actives have a fitted effect of over 60% in size. Note: potency is the fitted concentration of half-maximal effect. The note with it: recombinant CYP2D6, luciferin-ME EGE luminescence; series mostly up to 57.1 µM. A digest of the protocol: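 Luminescent read-out of luciferin formed by 5 nM human CYP2D6 demethylating 30 uM Luciferin-ME EGE (Km level) over 60 min at room temperature after NADPH regeneration addition. Data normalized to full inhibition by 1.43 uM quinidine.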

The target in experiment [6] is Cytochrome P450 2C19 (Homo sapiens) (UniProt P33261). As to the kind of experiment: qHTS Assay for Inhibitors and Substrates of Cytochrome P450 2C19 (AID 899). Note: nearly all actives have a fitted effect of over 60% in size. The note with it: recombinant CYP2C19, luciferin-H EGE luminescence; series mostly up to 57.1 µM. A digest of the protocol: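 5nM enzyme + 10uM Luciferin-H EGE (=KM), 50mM KPO4; cpd pin-transferred, 10 min 37C; NADPH regen, 60 min 37C; stopped w/ luciferin detection reagent, 20 min; luminescence. Normalized to 57uM ketoconazole (AC100).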
Cytochrome P450 2C19 (Homo sapiens), sequence (P33261 whole entry, looked up): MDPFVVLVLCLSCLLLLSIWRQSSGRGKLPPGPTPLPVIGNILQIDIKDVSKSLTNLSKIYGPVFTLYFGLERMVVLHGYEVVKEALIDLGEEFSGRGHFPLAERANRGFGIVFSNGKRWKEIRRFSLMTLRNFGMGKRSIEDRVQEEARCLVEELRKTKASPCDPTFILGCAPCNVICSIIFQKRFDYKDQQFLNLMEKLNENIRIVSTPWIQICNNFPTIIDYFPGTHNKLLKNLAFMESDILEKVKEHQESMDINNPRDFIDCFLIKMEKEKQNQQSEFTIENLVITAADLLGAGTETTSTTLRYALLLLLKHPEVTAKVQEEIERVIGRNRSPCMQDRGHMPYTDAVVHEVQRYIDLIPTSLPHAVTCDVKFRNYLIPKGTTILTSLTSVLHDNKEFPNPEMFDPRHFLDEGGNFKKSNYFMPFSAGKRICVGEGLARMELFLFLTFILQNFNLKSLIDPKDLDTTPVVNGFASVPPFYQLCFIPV

Cytochrome P450 3A4 (Homo sapiens), sequence (P08684 whole entry, looked up): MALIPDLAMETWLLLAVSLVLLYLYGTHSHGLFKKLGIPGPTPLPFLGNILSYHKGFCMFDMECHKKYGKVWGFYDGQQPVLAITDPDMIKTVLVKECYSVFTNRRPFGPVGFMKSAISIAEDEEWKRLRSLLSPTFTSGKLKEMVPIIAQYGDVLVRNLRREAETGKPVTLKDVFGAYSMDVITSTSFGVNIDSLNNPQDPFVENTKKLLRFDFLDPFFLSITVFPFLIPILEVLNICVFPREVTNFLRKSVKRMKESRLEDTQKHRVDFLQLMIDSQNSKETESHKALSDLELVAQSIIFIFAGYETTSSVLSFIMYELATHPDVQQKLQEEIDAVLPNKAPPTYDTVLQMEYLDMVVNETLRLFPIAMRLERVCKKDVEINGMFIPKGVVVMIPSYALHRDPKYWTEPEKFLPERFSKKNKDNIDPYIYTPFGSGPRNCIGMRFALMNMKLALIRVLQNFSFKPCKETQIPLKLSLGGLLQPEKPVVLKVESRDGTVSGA
Cytochrome P450 2D6 (Homo sapiens), sequence (P10635 whole entry, looked up): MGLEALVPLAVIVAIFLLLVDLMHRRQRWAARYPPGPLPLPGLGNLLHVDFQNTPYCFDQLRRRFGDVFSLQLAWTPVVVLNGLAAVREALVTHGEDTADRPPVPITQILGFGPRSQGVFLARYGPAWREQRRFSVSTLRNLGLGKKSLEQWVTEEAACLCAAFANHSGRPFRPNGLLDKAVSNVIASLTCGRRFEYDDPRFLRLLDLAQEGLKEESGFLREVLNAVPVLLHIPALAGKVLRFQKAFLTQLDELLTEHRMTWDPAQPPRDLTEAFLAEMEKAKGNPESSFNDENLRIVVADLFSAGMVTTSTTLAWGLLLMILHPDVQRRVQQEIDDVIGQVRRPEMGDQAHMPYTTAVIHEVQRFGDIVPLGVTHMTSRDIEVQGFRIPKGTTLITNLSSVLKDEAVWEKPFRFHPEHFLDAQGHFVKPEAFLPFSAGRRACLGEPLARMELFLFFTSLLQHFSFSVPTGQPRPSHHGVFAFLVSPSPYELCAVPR
Cytochrome P450 2C9 (Homo sapiens), sequence (P11712 whole entry, looked up): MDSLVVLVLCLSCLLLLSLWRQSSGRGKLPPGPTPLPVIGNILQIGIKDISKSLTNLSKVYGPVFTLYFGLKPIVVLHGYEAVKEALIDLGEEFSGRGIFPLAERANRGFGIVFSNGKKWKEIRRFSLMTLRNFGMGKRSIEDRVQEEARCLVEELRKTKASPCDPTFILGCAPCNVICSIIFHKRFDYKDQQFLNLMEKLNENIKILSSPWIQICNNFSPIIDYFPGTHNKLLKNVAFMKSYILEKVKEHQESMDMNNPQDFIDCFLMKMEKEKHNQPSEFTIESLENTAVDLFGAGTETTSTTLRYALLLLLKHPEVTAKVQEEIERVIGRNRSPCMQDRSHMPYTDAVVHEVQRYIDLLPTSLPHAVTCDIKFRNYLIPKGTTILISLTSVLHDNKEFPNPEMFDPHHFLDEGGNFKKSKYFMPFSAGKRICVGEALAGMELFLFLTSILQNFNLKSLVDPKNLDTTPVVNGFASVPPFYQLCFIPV

With `CCN(CC)CCCC(C)Nc1c2ccc(Cl)cc2nc2ccc(OC)cc12` (stereo not given), the outcome in experiment [1] was inactive.

With `CN(C)CCN(Cc1ccccc1)c1ccccn1`, the Potency entry in experiment [2] was “inactive”. Moreover, the call in experiment [3] was inactive.

As for `Cc1ccc(C(C)C)cc2c(C)ccc1-2`, in experiment [2], the Potency result was “inactive”. The outcome in experiment [3] was inactive.

With `CC1=C(/C=C/C(C)=C/C=C/C(C)=C/C(=O)O)C(C)(C)CCC1`, the outcome in experiment [1] was inactive.

As for `O=C1NS(=O)(=O)c2ccccc21`, the Potency entry in experiment [2] was “inactive”. In experiment [3], the call was inactive.

For `CN(C)CCOC(C)(c1ccccc1)c1ccccn1` (stereo not given), the Potency entry in experiment [2] was “inactive”. The compound was classed as inactive in experiment [3].

In the case of `CCN(CC)C(C)CN1c2ccccc2Sc2ccccc21` (stereo not given), the result in experiment [1] and in experiment [3] was inactive.

For the compound `CSc1ccc2c(c1)N(CCC1CCCCN1C)c1ccccc1S2` (stereo not given), the outcome in experiment [3] was inactive.

In the case of `NC(=O)NC(=O)Cc1ccccc1`, in experiment [2], the Potency entry was “inactive”. In addition, in experiment [3], the compound was classed as inactive.

In the case of `CSc1ccc2c(c1)C(N1CCN(C)CC1)Cc1ccccc1S2` (stereo not given), in experiment [3], the result was inactive.

With `CC(C)C(=O)c1c(C(C)C)nn2ccccc12`, the Potency result in experiment [4] and in experiment [6] was “inactive” throughout. Also, in experiment [5], the Potency result was “inactive and 39.8 nM (active)”.

As for `CN(C)CC[C@@H](c1ccc(Cl)cc1)c1ccccn1`, the Potency result in experiment [2] was “inactive”. The compound was classed as inactive in experiment [3].

For `CC(CN1c2ccccc2Sc2ccccc21)N(C)C` (stereo not given), the Potency entry in experiment [2] was “inactive”. Besides, the compound was classed as inactive in experiment [3].

Turning to `CCCCCCCCCCCCCCCCCCOCC(O)CO` (stereo not given), the Potency entry in experiment [2] is “inactive”. Besides, the compound was called inactive in experiment [3].

Consider `O=C(O)c1ccccc1O`, for which, in experiment [2], the Potency entry is “inactive”. Further, the call in experiment [3] was inactive.

As to `CC(COc1ccccc1)NC(C)C(O)c1ccc(O)cc1` (stereo not given), in experiment [2], the Potency entry was “inactive”. Also, in experiment [3], the outcome was inactive.

`O=c1cc[nH]c(=S)[nH]1`: the Potency entry in experiment [2] was “inactive”. The result in experiment [3] was inactive.

As for `CC(C)(C(=O)O)c1ccc(C(O)CCCN2CCC(C(O)(c3ccccc3)c3ccccc3)CC2)cc1` (stereo not given), the compound was classed as inactive in experiment [3].

Turning to `NS(=O)(=O)c1cc2c(cc1C(F)(F)F)NC(Cc1ccccc1)NS2(=O)=O` (stereo not given), in experiment [3], the result was inactive.

Turning to `CNCC(O)c1ccc(O)c(O)c1` (stereo not given), in experiment [3], the outcome was inactive.

With `CNCCC(Oc1ccc(C(F)(F)F)cc1)c1ccccc1` (stereo not given), the result in experiment [3] was inactive.
